For 52 compounds, inhibition and activation results are on record in PubChem BioAssay.

The nature of test [1]: BSA probe fluorescence interference – biochemical, TAMRA-labeled BSA, counter-screen for TCR-CD3 interaction inhibitor project (AID 652035; in the data active means inhibition above about 23%;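 further: 0% = buffer low control and 100% = reference high control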). The conditions noted are these: TAMRA-labeled BSA probe fluorescence counterscreen; at 9.4 µM; hits give high values.
Test [2] has as its system T-cell receptor (TCR)-CD3 interaction, human. Description: blockers of TCR binding to CD3 – biochemical, fluorescence, TAMRA-labeled TCR probe, confirmation (AID 652036; in the data active means inhibition above about 19%). The conditions noted are these: TAMRA-labeled TCR probe fluorescence binding assay; at 9.4 µM; hits give high values.
In test [3] the test system is transactivating tegument protein VP16 (Human herpesvirus 1). The test is described as follows: compounds suppressing VP16-driven luciferase signal – cell-based, luminescence, single concentration, counter-screen for SRC2 inhibitor project (AID 652007; in the data active means inhibition above about 36%). The conditions noted are these: cell-based VP16 transactivation luciferase reporter, at 8.9 µM, hits give high values.

The target of test [4] is Nuclear receptor coactivator 2 (Homo sapiens) (UniProt Q15596). The test is described as follows: inhibition of GAL4-SRC2 driven luciferase expression – cell-based, luminescence, HEK293, triplicate, confirmation (AID 652008;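 active means mean inhibition above 46.5%, the solvent-only control mean plus 3 SD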;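 further: 0% = DMSO-treated cells and 100% = Gossypol at 36 µM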). The conditions noted are these: HEK293 GAL4-SRC2 luciferase reporter, at 8.9 µM, hits give high values.
Sequence of Nuclear receptor coactivator 2 (Homo sapiens) (Q15596 whole entry, looked up, the tested form may be a part): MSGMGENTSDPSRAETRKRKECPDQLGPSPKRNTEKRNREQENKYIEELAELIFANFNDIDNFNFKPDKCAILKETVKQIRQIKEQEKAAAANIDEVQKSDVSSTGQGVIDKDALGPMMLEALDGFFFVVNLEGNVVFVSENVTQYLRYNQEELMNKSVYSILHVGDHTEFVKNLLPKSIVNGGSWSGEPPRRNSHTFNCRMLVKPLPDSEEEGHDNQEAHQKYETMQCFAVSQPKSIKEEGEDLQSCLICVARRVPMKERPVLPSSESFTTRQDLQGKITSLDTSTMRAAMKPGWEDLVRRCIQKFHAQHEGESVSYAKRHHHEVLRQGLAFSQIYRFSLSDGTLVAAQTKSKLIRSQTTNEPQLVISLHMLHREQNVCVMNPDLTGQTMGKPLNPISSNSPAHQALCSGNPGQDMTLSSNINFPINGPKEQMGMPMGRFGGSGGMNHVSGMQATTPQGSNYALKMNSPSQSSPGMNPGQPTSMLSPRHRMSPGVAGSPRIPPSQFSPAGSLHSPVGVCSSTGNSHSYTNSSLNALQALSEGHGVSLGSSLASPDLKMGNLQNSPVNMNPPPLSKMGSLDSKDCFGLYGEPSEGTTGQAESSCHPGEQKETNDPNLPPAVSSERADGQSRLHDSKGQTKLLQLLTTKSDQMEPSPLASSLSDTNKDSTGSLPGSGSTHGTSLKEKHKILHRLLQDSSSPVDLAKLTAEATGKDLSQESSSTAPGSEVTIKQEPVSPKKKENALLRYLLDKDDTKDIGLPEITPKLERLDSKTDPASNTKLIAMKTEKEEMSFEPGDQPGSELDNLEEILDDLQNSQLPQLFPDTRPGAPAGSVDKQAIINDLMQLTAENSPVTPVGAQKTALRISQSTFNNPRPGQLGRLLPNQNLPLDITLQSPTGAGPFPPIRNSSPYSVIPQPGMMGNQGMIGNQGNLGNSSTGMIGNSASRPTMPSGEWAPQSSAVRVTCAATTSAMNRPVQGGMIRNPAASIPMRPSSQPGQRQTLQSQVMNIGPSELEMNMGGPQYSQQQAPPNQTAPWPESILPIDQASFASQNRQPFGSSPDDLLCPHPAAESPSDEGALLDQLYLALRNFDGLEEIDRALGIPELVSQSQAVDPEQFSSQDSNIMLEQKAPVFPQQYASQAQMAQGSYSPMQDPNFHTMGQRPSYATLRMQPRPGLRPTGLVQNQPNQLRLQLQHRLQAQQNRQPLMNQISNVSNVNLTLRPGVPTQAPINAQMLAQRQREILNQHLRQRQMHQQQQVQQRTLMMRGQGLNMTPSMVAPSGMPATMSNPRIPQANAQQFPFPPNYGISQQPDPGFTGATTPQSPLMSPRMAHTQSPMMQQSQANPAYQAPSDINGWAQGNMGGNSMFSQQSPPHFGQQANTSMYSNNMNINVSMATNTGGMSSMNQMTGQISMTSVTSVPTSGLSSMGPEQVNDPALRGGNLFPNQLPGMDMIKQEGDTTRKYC
A short description of test [5]: VP16-driven transactivation reporter suppression – cell-based, luminescence, HEK293, counter-screen for COUP-TFII antagonist project (AID 687007; in the data active means inhibition above about 13%). The conditions noted are these: HEK293 Gal4-VP16 luciferase reporter, at 8.5 µM, hits give high values.
Test [6] addresses COUP transcription factor 2 (Homo sapiens) (UniProt P24468). The test is described as follows: retest of COUP-TFII reporter suppressors – cell-based, luciferase reporter, HEK293, triplicate, confirmation (AID 687008).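 Further: 100% = cells given the luciferase reporter alone without the COUP-TF2 vector.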 The conditions noted are these: HEK293 NGFI-A luciferase reporter, luminescence; at 8.5 µM; hits give high values.
Test [7] deals with Galanin receptor type 2 (Homo sapiens) (UniProt O43603). The test is described as follows: blockers of human galanin receptor 2 – cell-based, confirmation (AID 866; in the data active means inhibition above about 27%;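 further: cells stimulated with galanin at about its EC80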). The conditions noted are these: GALR2-expressing cells, antagonist mode, at 4 µM, hits give high values.
Sequence of Galanin receptor type 2 (Homo sapiens) (O43603 whole entry, looked up): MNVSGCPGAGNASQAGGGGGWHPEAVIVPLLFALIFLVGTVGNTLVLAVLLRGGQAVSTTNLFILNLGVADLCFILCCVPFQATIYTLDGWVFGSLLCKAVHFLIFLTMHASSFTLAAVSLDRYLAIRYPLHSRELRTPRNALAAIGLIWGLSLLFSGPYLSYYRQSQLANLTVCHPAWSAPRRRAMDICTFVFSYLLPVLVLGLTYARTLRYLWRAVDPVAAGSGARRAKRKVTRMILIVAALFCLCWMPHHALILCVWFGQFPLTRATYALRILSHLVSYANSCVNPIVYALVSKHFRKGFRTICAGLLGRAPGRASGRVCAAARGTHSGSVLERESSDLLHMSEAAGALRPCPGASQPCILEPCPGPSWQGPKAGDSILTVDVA
Test [8] in a line: nonspecific BLA reporter inhibition – CHO NFAT-bla cells, FRET readout, counter-screen for GALR2 antagonist project, confirmation (AID 867;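 active means inhibition above the mean inhibition across tested compounds plus 3 SD, cut at about 27% in these data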;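 further: 0% = 500 nM thapsigargin stimulated wells and 100% = unstimulated BSA only wells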). The conditions noted are these: beta-lactamase FRET, thapsigargin-stimulated, at 4.2 µM, hits give high values.
The target of test [9] is (Lyso)-N-acylphosphatidylethanolamine lipase (Mus musculus) (UniProt Q8VD66). The test is described as follows: mouse ABHD4 hydrolase blockers, triplicate – biochemical, fluorescence polarization, confirmation (AID 720658;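 active means mean inhibition across replicates above the hit cutoff set in the primary screen, cut at about 30% in these data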;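 further: 0% = wild-type ABHD4 with DMSO and 100% = catalytically dead S159A mutant with DMSO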). The conditions noted are these: purified mABHD4, FP-Rh probe fluorescence polarization; at 8.92 µM; hits give high values.
Sequence of (Lyso)-N-acylphosphatidylethanolamine lipase (Mus musculus) (Q8VD66 whole entry, looked up, the tested form may be a part): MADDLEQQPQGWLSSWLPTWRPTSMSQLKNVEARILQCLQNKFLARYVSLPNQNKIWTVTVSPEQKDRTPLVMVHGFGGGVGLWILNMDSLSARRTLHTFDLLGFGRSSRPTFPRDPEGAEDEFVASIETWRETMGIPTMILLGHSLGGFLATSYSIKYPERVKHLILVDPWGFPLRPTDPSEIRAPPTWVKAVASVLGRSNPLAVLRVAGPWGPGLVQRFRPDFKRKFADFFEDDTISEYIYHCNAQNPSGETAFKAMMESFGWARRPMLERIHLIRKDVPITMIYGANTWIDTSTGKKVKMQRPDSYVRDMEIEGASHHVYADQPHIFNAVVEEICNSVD
In test [10] the test system is DAF-12 nuclear receptor (Heterodera glycines), GAL4-LBD fusion. Description: hgDAF-12 GAL4 fusion reporter activation, retest – cell-based, luminescence, HEK293, GAL4-LBD fusion, confirmation (AID 743050;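 active means mean activation over triplicate wells above the hit cutoff derived from the earlier primary screen, cut at about 11% in these data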;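 further: 0% = DMSO low control and 100% = 2 mM sodium butyrate high control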). The conditions noted are these: HEK293 GAL4-hgDAF12 luciferase reporter, agonist mode; at 6.8 µM; hits give high values; percent of butyrate response.
Test [11] has as its target Oxysterols receptor LXR-beta (Homo sapiens) (UniProt P55055). The test is described as follows: nonspecific reporter activation via LXR – cell-based, luminescence, HEK293, H. glycines campaign, counter-screen for hgDAF-12 agonist project, confirmation (AID 743051;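 active means mean activation of the triplicate above a set limit carried over from the primary screen, none filed active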). The conditions noted are these: HEK293 Gal4-LXR luciferase reporter, 24 h; at 6.8 µM; hits give high values.

The target is the same in test [12]. The test is described as follows: nonspecific reporter activation via LXR – cell-based, luminescence, HEK293, H. contortus campaign, counter-screen for hcDAF-12 agonist project, confirmation (AID 743027;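 active means mean percent activation of the reporter above a cutoff set as the average over tested compounds plus their standard deviation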). The conditions noted are these: HEK293 Gal4-LXR tk-luc reporter, 24 h, at 6.8 µM, hits give high values, normalized: DMSO 0%, positive control 100%.
Test [13] relates to Nuclear hormone receptor DAF-12 (Haemonchus contortus). The test is described as follows: hcDAF-12 luciferase reporter activation, retest – cell-based, luminescence, HEK293, lit1-tk-luc, triplicate, confirmation (AID 743032;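 active means mean activation across triplicate tests above the threshold derived from the earlier primary screen, cut at about 5.5% in these data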;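 further: 0% = DMSO only wells and 100% = 3 µM Δ7-dafachronic acid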). The conditions noted are these: HEK293 hcDAF-12 lit1-tk-luc reporter, at 6.8 µM, hits give high values, % of Δ7-dafachronic acid response.

Values without a mark were called inactive. The list shows a part of the results. Active and inactive are the calls of the source.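 How the source made its calls, unless noted: active means mean inhibition over three repeats above a set limit taken from the earlier primary screen (cut at about 38% in these data); inactive means the rest.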

Sequence of Oxysterols receptor LXR-beta (Homo sapiens) (P55055 whole entry, looked up, the tested form may be a part): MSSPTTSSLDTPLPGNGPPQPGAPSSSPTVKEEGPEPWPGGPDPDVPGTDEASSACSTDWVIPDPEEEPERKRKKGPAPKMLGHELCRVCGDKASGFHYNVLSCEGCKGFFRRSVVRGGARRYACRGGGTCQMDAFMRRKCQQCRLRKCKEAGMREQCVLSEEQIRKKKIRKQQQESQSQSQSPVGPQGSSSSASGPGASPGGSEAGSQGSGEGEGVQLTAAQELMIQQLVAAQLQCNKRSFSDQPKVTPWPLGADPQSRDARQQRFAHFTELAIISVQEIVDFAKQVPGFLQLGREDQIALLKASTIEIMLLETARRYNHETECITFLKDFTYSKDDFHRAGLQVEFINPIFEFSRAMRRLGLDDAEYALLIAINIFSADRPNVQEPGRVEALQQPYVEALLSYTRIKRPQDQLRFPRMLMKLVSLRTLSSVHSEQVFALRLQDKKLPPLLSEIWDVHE
Sequence of COUP transcription factor 2 (Homo sapiens) (P24468 whole entry, looked up): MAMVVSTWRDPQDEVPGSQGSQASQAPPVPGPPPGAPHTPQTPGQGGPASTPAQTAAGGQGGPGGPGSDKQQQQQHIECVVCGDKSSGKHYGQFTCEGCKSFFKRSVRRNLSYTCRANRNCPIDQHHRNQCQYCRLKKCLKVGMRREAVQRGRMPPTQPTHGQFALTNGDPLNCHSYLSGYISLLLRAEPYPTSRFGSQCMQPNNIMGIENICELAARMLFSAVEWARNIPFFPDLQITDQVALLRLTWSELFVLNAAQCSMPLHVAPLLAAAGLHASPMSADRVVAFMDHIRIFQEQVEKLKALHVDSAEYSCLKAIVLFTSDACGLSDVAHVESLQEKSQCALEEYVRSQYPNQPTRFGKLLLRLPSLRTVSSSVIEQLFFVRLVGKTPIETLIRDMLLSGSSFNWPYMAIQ

As for `COc1ccc(C(=O)NC(=S)NNC(=O)CCc2ccccc2)cc1`, the inhibition was 4.22% in [1] and 13% in [2].

Consider `Cc1ccc(C(=O)NCC(=O)O)cc1S(=O)(=O)N1CCCCC1`, for which the inhibition was 2.01% in test [1] and 5.08% in test [2].

On to `COc1ccc(C(=O)NNc2cc(C)nc(NNC(=O)c3ccc(OC)cc3)n2)cc1`, for which the figures for the inhibition in [1] and in test [2] were -5.67% and 5.09%, respectively.

As to `Cc1ccc(-c2nc(CSCC(=O)NC3CCN(Cc4ccccc4)CC3)c(C)o2)cc1`, the inhibition in test [3] is 11%; in [4], 33.9%; in test [5] it was 0.41%; in test [6], 22.5%.

Regarding `O=c1c2ccccc2c(-c2ccccc2)nn1-c1ccccn1`, the inhibition in test [1] was -1.19%; in test [2], -0.97%.

In the case of `CCN(C(=O)Nc1cccc2ccccc12)c1ccccc1`, the figures for the inhibition in test [1] and in test [2] were 2.01% and 3.23%, respectively.

As to `COc1ccc(NS(=O)(=O)c2cc(NC(=O)/C=C/c3cc(OC)c(OC)c(OC)c3)ccc2N2CCCCC2)cc1`, the inhibition in test [1] is 11%; in [2] it was 29.4% (active).

For `CN(C)S(=O)(=O)c1cccc(NC(=O)COC(=O)C2(c3ccccc3F)CCCC2)c1`, the inhibition was 17.7% in test [7], 15.1% in test [8], -4.31% in test [3] and 0.58% in [4].

Take `COc1ccccc1C(=O)NNC(=O)CCN1C(=O)/C(=C\c2ccccc2)SC1=S`: the inhibition was -8.51% in test [1] and 9.19% in test [2].

Consider `CCOC(=O)C1(CCOc2ccccc2)CCN(Cc2cc(OC)cc(OC)c2)CC1`, for which the inhibition in [5] was 6.8%; in [6], 9.24%.

Regarding `COCCCNC(=S)NNC(=O)C(O)(c1ccccc1)c1ccccc1`, the inhibition in test [1] was -0.41%; in test [2], 16.3%.

Consider `CN(CCc1ccccc1)C(=O)c1cccc(NC(=O)Cc2cccc(NC(=O)C3CCCN(C(=O)CCc4ccccc4)C3)c2)c1` (configuration not stated), for which the inhibition in test [5] was -3.76%; in test [6] it was 15.9%.

With `CN(c1cccc(NC(=O)c2ccc(CN3CCc4ccccc4C3)cc2)c1)S(C)(=O)=O`, the inhibition in test [5] is 4.04%; in test [6], 41.2% (active).

As for `Cc1ncc(CO)c(/C=N/NC(=O)c2cccc(S(=O)(=O)N3CCCC3)c2)c1O`, the inhibition was -12.6% in test [1] and 15.4% in test [2].

For `O=C(Nc1ccc(S(=O)(=O)N2CCOCC2)cc1)C1CCN(S(=O)(=O)c2ccc(Cl)cc2)CC1`, the inhibition in test [5] is 0.86%; in [6], 12.2%.

Turning to `CCOc1ccc2nc(Nc3nc4ccc(NC(C)=O)cc4s3)sc2c1`, the inhibition in test [9] is 30.9% (active).

Consider `COc1cc(/C=C/C(=O)n2cnc3ccccc32)cc(OC)c1OC`, for which the inhibition in [5] is -14.2%; in [6], 16.1%.

In the case of `CCOC(=O)Cn1c2c(n(-c3ccc(F)cc3)c1=O)C=C(c1ccccc1)[C@@H](C)C(C(=O)N(C)C1CCCCC1)=C2`, in test [9], the inhibition is 29.3%.

Take `O=C(O)c1cc([N+](=O)[O-])c(Nc2cccc3ccccc23)c([N+](=O)[O-])c1`: the inhibition in test [9] was 39.9% (active).

Take `O=C(N/N=C/c1cc([N+](=O)[O-])ccc1O)/C(=C\c1cccs1)NC(=O)c1ccccc1`: the inhibition is -11.3% in test [1] and 35% (active) in test [2].

Turning to `Cc1cc2ccccc2n1CCNC(=O)COc1ccc2ccccc2c1`, the inhibition in test [1] is 8.77%; in test [2], 2.99%; in test [9] it was 1.54%.

Take `CCN(CC)P(=O)(C(NC(=O)OC)C(F)(F)C(F)(F)C(F)(F)C(F)F)N(CC)CC` (configuration not stated): the inhibition in test [5] is 7.83%; in test [6], 14.8%.

On to `CN1CCN(/N=C/c2ccc(C#N)cc2)CC1`, for which the inhibition in test [1] is 1.63%; in test [2] it was 2.78%.

As to `Cc1ccccc1CS(=O)(=O)Cc1ccc(C(=O)Nc2ccc(Cl)cc2)o1`, the inhibition in test [5] is -1.58%; in [6], 41.5% (active).

Take `CC(=O)Oc1ccc(N(C(C)=O)S(=O)(=O)c2ccc3ccccc3c2)cc1Br`: the inhibition in test [9] was 30.6% (active).

For the compound `Cc1ccc(NC(=O)C2CC(=O)N(c3ccc4c(c3)OCCO4)C2)cc1S(=O)(=O)N1CCCCCC1` (configuration not stated), the inhibition in test [5] was -2.18%; in [6], 14.1%.

As for `CCOC(=O)C1=C(C)N=C2c3ccccc3C(=O)C2C1c1ccc(Br)cc1` (configuration not stated), the inhibition in [9] is 44.8% (active).

As for `Cc1nc(C(=O)NCc2ccccc2)sc1C1(C)CC(c2cccnc2)=NO1` (configuration not stated), the inhibition in test [5] was -2.73%; in [6] it was 6.06%.

Regarding `CC1CCN(c2ccc(C(=O)O)cc2NS(=O)(=O)c2ccc(Br)s2)CC1`, the inhibition in [9] was 47.5% (active).

Consider `Cc1ccccc1OCC(=O)Nc1ccc(N2CCN(C(=O)C(C)C)CC2)c(Cl)c1`, for which the figures for the inhibition in [5] and in test [6] were -4.24% and 10.5%, respectively.

For the compound `O=C(c1cc(C(=O)N2CCN(c3ccc(F)cc3)CC2)cc([N+](=O)[O-])c1)N1CCN(c2ccc(F)cc2)CC1`, the inhibition in [5] is -2.78%; in test [6] it was 46.7% (active).

For the compound `CCC(=O)Nc1ccc(C(=O)CSc2nnc(CNc3ccc(Cl)cc3)o2)cc1OC`, the inhibition in test [5] is -6.4%; in test [6] it was 17.3%.

For the compound `N#CC(C#N)=CN=c1ccn(Cc2ccc(Cl)cc2Cl)cc1`, the inhibition in [5] was -2.5%; in test [6] it was 9.12%.

On to `Cc1ccc(Nc2nc(CSc3nnc(-c4ccncc4)n3-c3ccccc3C)cs2)cc1`, for which the inhibition was -8.65% in test [5] and 11.9% in [6].

With `Cc1ccc(CNC(=O)Nc2nnc([C@H]3C[C@H](O)[C@@H](CO)O3)s2)cc1`, the values for the inhibition in [5] and in test [6] were -1.25% and 11.2%, respectively.

As for `CCOC(=O)N1CCN(C(=O)C[C@@H]2C(=O)N(CCc3ccc(Cl)cc3)C3=CCCC[C@]32C(=O)OCC)CC1`, the inhibition is -8.45% in test [5] and 9.27% in test [6].

As to `CCCCn1c(SCc2ncc(-c3ccccc3)o2)nc2cc(S(N)(=O)=O)ccc21`, the inhibition was 6.53% in test [5] and 14.4% in [6].

With `c1ccc(Cc2ccc(OCCn3ccnc3)cc2)cc1`, the figures for the inhibition in test [5] and in test [6] were -6.15% and 9.96%, respectively.

Regarding `OCCNc1nc(Nc2ccc(Cl)c(Cl)c2)nc2ccccc12`, the inhibition in [9] is 40.4% (active).

Turning to `CN(C)CCNC(=O)C(C(=O)c1ccccc1)n1ccccc1=O` (configuration not stated), the figures for the inhibition in test [1] and in [2] were -0.25% and 2.79%, respectively.

Take `O=C(Nc1ccc(S(=O)(=O)NCC2CCCO2)cc1)c1ccc(F)cc1` (configuration not stated): the inhibition in test [5] is 3.93%; in test [6], 13.8%.

With `Cc1ccc(-n2nc3c(=O)n(C(C)C(=O)NCc4ccc5c(c4)OCO5)nc(C)c3c2C)cc1` (configuration not stated), the inhibition was -6.28% in [5] and 11.8% in test [6].

With `CCc1ccc(-c2nc(SCC(=O)NC3CCCC3)n[nH]2)cc1`, the inhibition is -22.9% in test [5] and 11.9% in [6].

As to `CN(C(=O)c1cccc(NC(=O)Cc2cccc([N+](=O)[O-])c2)c1)C1CCCCC1`, the inhibition was -3.36% in test [5] and 1.83% in [6].

On to `COc1ccc(OC)c(CNC(=O)Cn2nc(C)c3c(C)n(-c4ccc(C)cc4)nc3c2=O)c1`, for which the results for the inhibition in test [5] and in test [6] were -4.78% and 51.1% (active), respectively.

For the compound `NS(=O)(=O)c1ccc(CCNC(=O)c2ccc(Cl)c(S(=O)(=O)N3CCCCCC3)c2)cc1`, the inhibition is 5.82% in test [5] and 39.1% (active) in [6].

Take `Cc1ccc(OCC(=O)Nc2ccc(N3CCN(C(=O)c4ccco4)CC3)cc2)c(C)c1`: the inhibition was 4.51% in test [5] and 24.3% in test [6].

`NS(=O)(=O)c1ccc(CCNc2nc(C(F)(F)F)nc3ccccc23)cc1`: the inhibition was -10.4% in test [5] and 0.16% in [6].

Regarding `COc1ccc(NC(=O)C2Cc3c(-c4cccc(NC(C)=O)c4)ccnc3O2)cc1OC` (configuration not stated), the inhibition was -1.35% in test [5] and 14.6% in test [6].

For the compound `O=C(O)c1ccc(N/N=C/c2cn(-c3ccccc3)nc2-c2cccs2)cc1`, the activation in test [10] was 19.1% (active); in [11] it was 0.89%.

For the compound `COc1ccc(-c2c3c(=O)n(C)c(=O)n(C)c3cn2-c2cccc(OC)c2)cc1`, the activation in test [12] is -0.23%; in test [13], 3.87%.

Regarding `Cc1cc(O)c(C(=O)/C=C/c2c(F)c(F)c(F)c(F)c2F)c(=O)o1`, the figures for the activation in test [12] and in test [13] were -0.23% and -1.06%, respectively.
